Results filed as inconclusive are left out. A call without a number means that no potency is given here. The source made the active and inactive calls. Unless noted, calls come from the whole dose curve; as a rule, active = well fitted curve in either direction with a large enough effect (not every such curve was filed as active); inconclusive = small, poorly fitted or top-dose-only effect, or another doubt; inactive = flat fitted curve, though single readings scatter.
Legend:
[1] = target: Mitogen-activated protein kinase 10 (Mus musculus) (UniProt Q61831); assay: JNK3 AlphaScreen Assay (AID 530);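 note: kinase came from lysate of stimulated human HepG2 cells; signal reports phosphorylation of biotinylated GST-cJun 1-79 at Ser73 with 10 µM ATP; series mostly up to about 57 µM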
Method in brief: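 Phosphorylation of biotinylated GST-cJun(1-79) at Ser73 is measured by AlphaScreen proximity luminescence. Enzyme is JNK3 in HepG2 lysates activated with interleukin-1beta and tumor necrosis factor alpha; ATP is 10 uM final.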

[2] = target: Cytochrome P450 3A4 (Homo sapiens) (UniProt P08684); assay: qHTS Assay for Activators of Cytochrome P450 3A4 (AID 885; active = well fitted activation curve with a large enough effect; note: nearly all actives have a fitted effect of over 65% in size)
Sequence of Cytochrome P450 3A4 (Homo sapiens) (P08684 whole entry, looked up): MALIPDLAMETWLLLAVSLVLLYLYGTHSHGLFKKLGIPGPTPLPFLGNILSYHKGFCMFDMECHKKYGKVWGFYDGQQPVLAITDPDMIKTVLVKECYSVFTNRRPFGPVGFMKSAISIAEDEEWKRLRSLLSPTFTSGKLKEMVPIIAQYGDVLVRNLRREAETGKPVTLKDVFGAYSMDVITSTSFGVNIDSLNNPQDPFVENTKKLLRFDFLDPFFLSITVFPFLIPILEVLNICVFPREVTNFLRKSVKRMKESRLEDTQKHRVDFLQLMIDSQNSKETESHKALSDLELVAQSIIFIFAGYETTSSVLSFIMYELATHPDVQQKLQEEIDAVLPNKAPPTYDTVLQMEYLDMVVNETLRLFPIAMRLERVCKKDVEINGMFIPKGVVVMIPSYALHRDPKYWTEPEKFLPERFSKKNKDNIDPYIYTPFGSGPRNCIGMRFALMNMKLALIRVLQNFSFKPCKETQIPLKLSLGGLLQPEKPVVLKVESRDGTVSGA
Method in brief: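 Using 20nM recombinant human CYP3A4 in potassium phosphate (200mM), substrate Luciferin-PPXE at 25uM, luminescent luciferin detection followed a 60-min RT NADPH reaction; data scaled to 57 uM ketoconazole.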

SMILES | outcome [1] | Potency [2]
COC(=O)N1CC=CC1(C)C(=O)NCc1ccc(C)o1 (stereo not drawn) | inactive | inactive
COC(=O)c1ccc(C(NC(=O)OCc2ccccc2)/C(I)=C/[C@@H](C)C(=O)NCc2ccncc2)cc1 (stereo partly drawn) | inactive | inactive
CNC(=O)C1(C)C=CC2(CCCCC2)N1C(=O)OC (stereo not drawn) | inactive | inactive
CC(C)CC1(C(=O)NCCN2CCOCC2)C=CCN1C(=O)c1ccccc1 (stereo not drawn) | inactive | inactive
COC(=O)c1ccc(C(NC(=O)OCc2ccccc2)/C(C)=C/[C@@H](C)C(=O)NC2CCCCC2)cc1 (stereo partly drawn) | inactive | inactive
COC(=O)[C@@]1(C)C=C[C@@H](Cc2ccccc2)N1C(=O)c1ccccc1 | inactive | inactive
CC1(C(=O)NCCCNc2ncc(C(F)(F)F)cc2Cl)C=CC2(CCCCC2)N1C(=O)c1ccccc1 (stereo not drawn) | inactive | inactive
CC(=O)N1[C@H](C)C=C[C@]1(Cc1ccccc1)C(=O)NCCN1CCOCC1 | inactive | inactive
COC(=O)CNC(=O)C1(C)C=CCN1C(=O)c1ccccc1 (stereo not drawn) | inactive | inactive
COC(=O)N1[C@H](C)C=C[C@]1(Cc1ccccc1)C(=O)NCc1ccc(C)o1 | inactive | inactive
CC(=O)N1CC=CC1(C)C(=O)NCc1cc(F)cc(C(F)(F)F)c1 (stereo not drawn) | inactive | inactive
COC(=O)[C@@]1(C)C=C[C@@H](Cc2ccccc2)N1C(C)=O | inactive | inactive
COC(=O)c1ccc(C(NC(=O)OCc2ccccc2)/C(C)=C/[C@@H](C)C(=O)N[C@@H](CO)Cc2ccccc2)cc1 (stereo partly drawn) | inactive | inactive
COC(=O)CNC(=O)C1(C)C=CC2(CCCCC2)N1C(C)=O (stereo not drawn) | inactive | inactive

From PubChem BioAssay (NCATS)
